Results reported in PubChem BioAssay.
Calls of active or inactive are those of the source. Rule as the data show it, unless noted: active = nuclear beta-catenin stimulation mostly above about 4.2% (no sharp cut-off); inactive = mostly below about 10%.

Assays:
[1] = Wnt pathway potentiators raising nuclear beta-catenin – imaging, WNT3A-conditioned medium, mouse C2C12, NPC library, primary screen (AID 1117326); settings: stronger effect = higher value; also: reference of the scale not given here
[2] = stimulators of insulin release from INS-1E, primary screen, cell-based, 5 mM glucose, NPC library (AID 1117329;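 active = compound raises insulin release from rat beta cells at 5 mM glucose, no numeric limit stated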; also: reference of the scale not given here); settings: rat INS-1E insulin secretion, at 10 µM, stronger effect = higher value
[3] = growth inhibition of GSK3B-pretreated HCT116 cells – cell-based, CellTiter-Glo, 0.2 to 20 µM (AID 1117336;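 active = compounds lowering colon cancer cell viability after pretreatment blocking the GSK3B kinase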); settings: HCT116 viability after GSK3B inhibitor, at 20 µM, stronger effect = higher value
[4] = inhibition of endothelial tube formation, primary screen, imaging, VEGF stimulated, CD31 staining, tube area, NPC library (AID 1117340;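 active = compound that reduces growth-factor-driven endothelial tube area in a mixed cell culture, no cutoff stated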); settings: VEGF-stimulated ADSC/ECFC co-culture, at 10 µM, stronger effect = higher value
[5] = GLP1 release stimulators, primary, NCI-H716, NPC library (AID 1117341;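 active = compound raises GLP1 secretion from the human gut endocrine cells, with no numeric limit stated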; also: reference of the scale not given here); settings: NCI-H716 cells, at 10 µM, stronger effect = higher value
[6] = HCT116 colon cancer cell growth inhibition, primary screen, CellTiter-Glo luminescence, NPC library (AID 1117342;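 active = compounds that lower survival of HCT116 colon cancer cells in the luminescence readout, no numeric limit stated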); settings: at 20 µM (top of the series)
[7] = reduced SW480 viability measured with CellTiter-Glo, NPC library, primary (AID 1117343;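 active = compounds that lower viability of the colon cancer cells in the luminescence readout, with no numeric limit stated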); settings: CellTiter-Glo luminescence; at 20 µM (top of the series)
[8] = NPC library primary testing for decreased DLD-1 cell viability via CellTiter-Glo (AID 1117346;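 active = compounds that lower survival of DLD-1 colon cancer cells in the luminescence readout, no cutoff given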); settings: DLD-1 viability, CellTiter-Glo luminescence; at 20 µM (top of the series)

Row | SMILES | nuclear beta-catenin stimulation ([1]; at 10 µM) | nuclear beta-catenin stimulation ([1]; stimulation, at 2 µM) [%] | insulin secretion stimulation [2] | viability decrease [3] | tube area decrease [4] | GLP1 secretion stimulation [5] | inhibition of viability [6] | viability decrease (inhibition) [7] | viability decrease (inhibition) [8]
1 | CC(C)(C)NC[C@H](O)c1ccc(O)cc1Cl | 0.3% (inactive) | -0.2 | 7.2% (inactive) | 13.2% (inactive) | -4.4% (inactive) | 5.5% (inactive) | 35.7% (inactive) | 37.1% (inactive) | 8.8% (inactive)
2 | O=c1oc2ccccc2c(O)c1C(CC(O)c1ccc(-c2ccc(Br)cc2)cc1)c1ccccc1 (stereo unspecified) | 8.3% (inactive) | 2.6 | 3.6% (inactive) | 100% (active) | 2.4% (inactive) | 23.9% (active) | 101% (active) | 122% (active) | 103% (active)
3 | CC1(C)S[C@@H]2[C@H](N)C(=O)N2[C@@H]1C(=O)O | 0.4% (inactive) | 3 | -0.3% (inactive) | -4.5% (inactive) | 7.5% (inactive) | 0% (inactive) | 2.1% (inactive) | 6.9% (inactive) | -4.4% (inactive)
4 | ClCCN1CCCC1 | 0.7% (inactive) | -0.2 | 4% (inactive) | 5.1% (inactive) | 9.9% (inactive) | -2.4% (inactive) | -8.3% (inactive) | 8.7% (inactive) | 8.5% (inactive)
5 | CC(C)C(Br)C(=O)NC(N)=O (stereo unspecified) | 0.6% (inactive) | 1 | -0.4% (inactive) | -0.05% (inactive) | 1.7% (inactive) | -0.8% (inactive) | -3% (inactive) | 4.9% (inactive) | 1% (inactive)
6 | CNC(C)[C@@H](O)c1ccc(O)cc1 (stereo partly specified) | 0.7% (inactive) | 1.3 | 4.8% (inactive) | -4.1% (inactive) | -8.3% (inactive) | -5% (inactive) | 3.4% (inactive) | 27.7% (inactive) | 6% (inactive)
7 | Oc1c(Br)cc(Br)cc1Br | -0.6% (inactive) | -0.3 | -0.4% (inactive) | -83.3% (inactive) | 10% (inactive) | -3.7% (inactive) | -18% (inactive) | 32.1% (inactive) | 37.1% (inactive)
8 | CC(C)=C[C@@H]1[C@@H](C(=O)OCc2coc(Cc3ccccc3)c2)C1(C)C | 0.3% (inactive) | 0.4 | -3.4% (inactive) | 14.7% (inactive) | 12.6% (inactive) | -0.4% (inactive) | 12.9% (inactive) | 87.8% (active) | 23.4% (inactive)
9 | C#CCOC(C(=O)OCCN(C)C)(c1ccccc1)c1ccccc1 | 2.7% (inactive) | 0.9 | 28.7% (active) | -8.15% (inactive) | 36.7% (inactive) | 5.3% (inactive) | -6.2% (inactive) | 17.1% (inactive) | -1.8% (inactive)
10 | O=C1c2ccccc2C(=O)C1C(=O)C(c1ccccc1)c1ccccc1 | 0.3% (inactive) | -0.1 | -2.2% (inactive) | 91.3% (active) | 78.8% (active) | -5% (inactive) | 44.8% (inactive) | 120% (active) | 99.3% (active)
11 | CCN(CC)Cc1nccn1-c1ccc([N+](=O)[O-])cc1C(=O)c1ccccc1Cl | -1.2% (inactive) | -0.2 | 7.4% (inactive) | -3% (inactive) | 2.7% (inactive) | -0.3% (inactive) | 28.5% (inactive) | 39.7% (inactive) | 0% (inactive)
12 | NNc1ccccc1 | 0.8% (inactive) | 2.4 | -1.6% (inactive) | 14.6% (inactive) | 26.7% (inactive) | 3.7% (inactive) | -3.85% (inactive) | 45% (inactive) | 21.2% (inactive)
13 | C[C@]12CCC(=O)C=C1C=C[C@@H]1[C@H]2CC[C@@]2(C)[C@@H]1CC[C@@]2(O)CCC(=O)O | -1.1% (inactive) | 0 | -2.4% (inactive) | -15.4% (inactive) | 2% (inactive) | 0.9% (inactive) | 3.7% (inactive) | -2% (inactive) | -7.2% (inactive)
14 | CCN1CCCC1CNC(=O)C(O)(c1ccccc1)c1ccccc1 (stereo unspecified) | 1.8% (inactive) | 1.9 | 8.1% (inactive) | -4.1% (inactive) | -2.9% (inactive) | -0.1% (inactive) | 10.9% (inactive) | 24.2% (inactive) | -4.5% (active)
15 | Cc1ccc2c(c1)C1CN(C)CCC1N2 (stereo unspecified) | -0.3% (inactive) | 0.7 | -0.9% (inactive) | 1.05% (inactive) | -17.5% (inactive) | 6.1% (inactive) | 5.2% (inactive) | 22.4% (inactive) | 0.7% (inactive)
16 | CCOC(=O)NC(O)C(Cl)(Cl)Cl (stereo unspecified) | -0.2% (inactive) | 2.2 | 0.3% (inactive) | -4.2% (inactive) | -20.4% (inactive) | 0.8% (inactive) | -2.5% (inactive) | 16.2% (inactive) | 4.55% (inactive)
17 | C=CCOC(Cn1ccnc1)c1ccc(Cl)cc1Cl (stereo unspecified) | 4.9% (inactive) | 2.5 | 6.1% (inactive) | -54.8% (inactive) | 6.3% (inactive) | 0.8% (inactive) | 58.1% (active) | 96.7% (active) | 30.1% (inactive)

Row | SMILES | nuclear beta-catenin stimulation ([1]; at 10 µM) | nuclear beta-catenin stimulation ([1]; stimulation, at 2 µM) [%] | insulin secretion stimulation [2] | viability decrease [3] | tube area decrease [4] | GLP1 secretion stimulation [5] | inhibition of viability [6] | viability decrease (inhibition) [7] | viability decrease (inhibition) [8]
18 | O=c1[nH]c2ccccc2n1C1CCNCC1 | 0.8% (inactive) | -0.9 | -0.9% (inactive) | -5% (inactive) | -5.4% (inactive) | 1.9% (inactive) | -8.2% (inactive) | -13.1% (inactive) | 7.3% (inactive)
19 | CNC(=O)NC(O)C(Cl)(Cl)Cl (stereo unspecified) | -0.4% (inactive) | -0.2 | -1% (inactive) | -2.1% (inactive) | -28.9% (inactive) | 3.1% (inactive) | -4.4% (inactive) | 19.7% (inactive) | -1.55% (inactive)
20 | c1cc2c(c(N3CCNCC3)c1)OCCO2 | -1.4% (inactive) | 0.7 | 1.8% (inactive) | -14.9% (inactive) | -9.4% (inactive) | -2.6% (inactive) | 3.6% (inactive) | 3.4% (active) | -7.5% (inactive)
21 | C[C@]12CC[C@H]3[C@@H](CC[C@@]45O[C@H]4C(O)=C(C#N)C[C@]35C)[C@H]1CC[C@H]2O | 1.5% (inactive) | 1.1 | -0.7% (inactive) | -177% (inactive) | 28.3% (inactive) | -1.5% (inactive) | 11.5% (inactive) | 5.1% (inactive) | -16.6% (inactive)
22 | O=C(Nc1ccc(Br)cc1)c1cc(Br)cc(Br)c1O | 28.9% (inactive) | 0.4 | -3% (inactive) | 98% (active) | 108% (active) | -3.5% (inactive) | 98.2% (active) | 94.4% (active) | 100% (active)
23 | C1CCC(NC2CCCCC2)CC1 | 1.5% (inactive) | 2 | 1.3% (inactive) | -4.15% (inactive) | -1.6% (inactive) | 0.1% (inactive) | 7.9% (inactive) | -22% (inactive) | -4.45% (inactive)
24 | C[C@]12Cc3nonc3C[C@@H]1CC[C@@H]1[C@@H]2CC[C@@]2(C)[C@H]1CC[C@]2(C)O | 2.5% (inactive) | 0.4 | -2.4% (inactive) | 38.9% (inactive) | 1.9% (inactive) | 3.3% (inactive) | 1.5% (inactive) | 118% (active) | 61% (active)
25 | CNC(C)Cc1ccccc1OC (stereo unspecified) | -0.4% (inactive) | 1.2 | 7.2% (inactive) | -1.3% (inactive) | -13.1% (inactive) | 0.2% (inactive) | 9.4% (inactive) | 41.8% (inactive) | 43.1% (inactive)
26 | Nc1ccc(Cl)cc1C(=O)c1ccccc1F | 2.3% (inactive) | 4.2 | 5% (inactive) | 23.5% (inactive) | 25.4% (inactive) | 21.1% (active) | 44.6% (inactive) | 61.9% (active) | 12.8% (inactive)
27 | NCC(O)c1cccc(O)c1 (stereo unspecified) | -0.9% (inactive) | 0.5 | 0.5% (inactive) | -15% (inactive) | -16.5% (inactive) | 2.9% (inactive) | 4.5% (inactive) | 4.3% (inactive) | 5.4% (inactive)
28 | COP(=S)(OC)SCN1C(=O)c2ccccc2C1=O | 0.4% (inactive) | 1.1 | -0.9% (inactive) | -8.95% (inactive) | 1.5% (inactive) | 0% (inactive) | -8.5% (inactive) | 6.9% (inactive) | 24.4% (inactive)
29 | COc1cccc(C(=O)CCN[C@@H](C)[C@H](O)c2ccccc2)c1 | 20.8% (inactive) | -0.6 | 8.8% (inactive) | -1.3% (inactive) | 42% (active) | 0.7% (inactive) | 2.3% (inactive) | 91.6% (active) | 75.9% (active)
30 | O=C(O)CCCCCCNC1c2ccccc2CCc2ccccc21 | -0.3% (inactive) | -1.4 | -0.2% (inactive) | -7.3% (inactive) | -4.7% (inactive) | 0.3% (inactive) | -9.4% (inactive) | 13.9% (inactive) | -13.1% (inactive)
31 | C[C@]12C=CC(=O)C=C1CC[C@@H]1[C@@H]2CC[C@@]2(C)[C@H]1CC[C@]2(C)O | 6.6% (inactive) | 2.4 | 1.5% (inactive) | 38.6% (inactive) | 31.2% (inactive) | 4% (inactive) | 29.9% (inactive) | 75.7% (active) | 17.9% (inactive)
32 | O=C(CCl)c1ccc(Cl)cc1Cl | 3.3% (active) | 45.6 | 4.4% (inactive) | 66.2% (active) | 104% (active) | -6.4% (inactive) | 88.3% (active) | 91.8% (active) | 64.8% (active)
33 | CCOP(=S)(OCC)O/N=C(\C#N)c1ccccc1 | -0.3% (inactive) | 0.3 | -1.4% (inactive) | -25.2% (inactive) | -2.3% (inactive) | -1.1% (inactive) | 0.2% (inactive) | 36.2% (inactive) | -6.4% (inactive)
34 | CC(C)NCC(O)c1ccc([N+](=O)[O-])cc1 (stereo unspecified) | -2.4% (inactive) | -1 | 5.1% (inactive) | -1% (inactive) | 15% (inactive) | -0.9% (inactive) | 17.5% (inactive) | 33.9% (active) | 1.9% (inactive)
